Laboratory results published in PubChem BioAssay (NCATS).
Active and inactive are the calls of the source. Calls follow the shape of the dose curve; as a rule, active = well fitted curve in the direction sought with a large enough effect; inconclusive = small, poorly fitted or top-dose-only effect, or another doubt; inactive = no such curve, though single readings can be large or run the other way.

Experiment: Cellular Toxicity (caspase-3) HUV-EC-C (AID 656)
Conditions: HUV-EC-C cells, caspase-3 activation (apoptosis), vehicle = 0, 100 µM tamoxifen = 100%; series mostly up to 92.2 µM; caspase-3 activation: at the top concentration
From the text: NIH Chemical Genomics Center [NCGC]
NIH Molecular Libraries Screening Centers Network [MLSCN]
National Institutes of Environmental Health Sciences [NIEHS]
National Toxicology Program [NTP]
We have developed a 1536-well cell-based assay for quantitative high throughput screening (qHTS) against a number of cell lines to determine in vitro caspase 3/7 of small molecules. This particular assay uses the HUV-EC-C cell line which is derived from normal human vascular endothelial cells.
NCGC Assay Protocol Summary:
The Caspase-Glo 3/7 assay (Promega) is a homogeneous method to measure caspase-3 and caspase-7 activities in cultured cells. The quantitation of caspase 3/7 activity is based on the cleavage of a peptide-aminoluciferin substrate. After caspase cleaves the substrate the free aminoluciferin is liberated and serves as the substrate of luciferase, which generates the light. The luminescent signal is proportional to amount of caspase 3/7 activity present.
Using the Caspase-Glo 3/7 assay, the amount of caspase 3/7 activity was measured in the HUV-EC-C cell line with complete culture medium following compound treatment for 16 hours. The assay was performed in opaque white 1536-well plates. In the screen, tamoxifen and doxorubicin were used as positive controls. Library compounds were measured for their ability to cause the activation of caspase 3/7 in the cell line, as reflected by an increase in luminescence signal, in a concentration-dependent manner. Data were normalized to the controls for basal activity (DMSO only) and 100% stimulation (100 uM tamoxifen). AC50 values were determined from concentration-response data modeled with the standard Hill equation.
qHTS protocol for caspase 3/7 assay in HUV-EC-C cell line
[Step] [Parameter] [Value] [Description]
1. Reagent; 5 uL; 1000 HUV-EC-C cells/well
2. Time; 5 hr; 37 °C incubation
4. Controls; 23 nL; Tamoxifen 0.23 uM to 100 uM & doxorubicin 7.0 pM to 100 uM
5. Time; 16 hr; 37 °C incubation
6. Reagent; 5 uL; Caspase-Glo 3/7 reagent
7. Time; 20 min; Room Temperature
8. Detection; Luminescence; Viewlux plate reader
Keywords: caspase 3/7, apoptosis, HUV-EC-C cell line, luminescence, NTPHTS, NTPHTS_NCGC, NIEHS, EPA, DSSTox, MLSMR, MLSCN, NIH Roadmap, qHTS, NCGC

| Compound | caspase-3 activation | outcome |
| --- | --- | --- |
| Cc1nnc(NS(=O)(=O)c2ccc(N)cc2)s1 | -2.08% (inactive) | – |
| NC(N)=NC(N)=NCCc1ccccc1 | -0.144% (inactive) | – |
| Cc1ncc([N+](=O)[O-])n1CCO | -2.09% (inactive) | – |
| CC1=NN(c2ccccc2)C(=O)C1 | -1.12% (inactive) | – |
| CC[C@H](C)C(=O)O[C@H]1C[C@@H](C)C=C2C=C[C@H](C)[C@H](CC[C@@H]3C[C@@H](O)CC(=O)O3)[C@H]21 | 1.05% (inactive) | – |
| CC(=O)Oc1ccccc1C(=O)Nc1ncc([N+](=O)[O-])s1 | -9.1% (inactive) | – |
| NNC(=O)c1ccncc1 | 1.21% (inactive) | – |
| O=C(N[C@H](CO)[C@H](O)c1ccc([N+](=O)[O-])cc1)C(Cl)Cl | 0.128% (inactive) | – |
| N=C(N)c1ccc(OCCCCCOc2ccc(C(=N)N)cc2)cc1 | -0.719% (inactive) | – |
| COc1ccc2cc3[n+](cc2c1OC)CCc1cc2c(cc1-3)OCO2 | -4.22% (inactive) | – |
| Cc1cc(NS(=O)(=O)c2ccc(N)cc2)no1 | -1.88% (inactive) | – |
| C[C@]12C=CC(=O)C=C1CC[C@@H]1[C@@H]2C(=O)C[C@@]2(C)[C@H]1CC[C@]2(O)C(=O)CO | -3.55% (inactive) | – |
| CCc1cc(C(N)=S)ccn1 | -3.45% (inactive) | – |
| Cc1ccnc2c1NC(=O)c1cccnc1N2C1CC1 | -1.6% (inactive) | – |
| Cc1noc(NS(=O)(=O)c2ccc(N)cc2)c1C | 2.51% (inactive) | – |
| O=C(O)c1cc(=O)[nH]c(=O)[nH]1 | 17.4% (inactive) | – |
| CC(=O)[C@H]1CC[C@H]2[C@@H]3CCC4=CC(=O)CC[C@]4(C)[C@H]3CC[C@]12C | – | inactive |
